# Data as given in PubChem BioAssay AID1159580 (chemical genetic matrix, 2015).
# About 2,000 (36%) of roughly 5,500 compounds were called active. Inconclusive results (about 18%) are left out. Some of the results follow. A number with no mark means an inactive call. Rule as the data show it: active = normalized growth mostly below about 0.91 (no sharp cut-off); inconclusive = no clear call, values can overlap the other calls; inactive = mostly above about 0.92.
# Experiment: chemical genetic growth profiling, strain panel (AID 1159580);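 also: tested at 20 µM; growth read once vehicle control cultures reached saturation at 30 °C; 1 = growth at the plate median or of vehicle wells; lower values mean less growth of the strain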
# Conditions: S. cerevisiae deletion strains, growth OD
# [1] = locus YDR150W, strain NUM1, hits give low values
# [2] = locus YGR078C, strain PAC10, hits give low values
# [3] = locus YGR229C, strain SMI1, hits give low values
# [4] = locus YJR075W, strain HOC1, hits give low values
# [5] = locus YMR263W, strain SAP30, hits give low values
# [6] = locus YNL153C, strain GIM3, hits give low values
# [7] = locus YPL055C, strain LGE1, hits give low values
# [8] = locus YPL241C, strain CIN2, hits give low values
# [9] = locus YDL101C, strain DUN1, hits give low values
# [10] = locus YHR030C, strain SLT2, hits give low values
smiles,measurement,setting,value
CCN(CC)CCOC(=O)c1cc(Cl)c(N)cc1OC,normalized growth,"locus YAL040C, strain CLN3, hits give low values",0.981
same,normalized growth,"locus YCL061C, strain MRC1 (second series), hits give low values",1.01
same,normalized growth,[1],1
same,normalized growth,"locus YDR363W, strain ESC2, hits give low values",1
same,normalized growth,"locus YER002W, strain NOP16, hits give low values",1.02
same,normalized growth,[2],1.01
same,normalized growth,[3],1.01
same,normalized growth,[4],1.01
same,normalized growth,[5],1
same,normalized growth,"locus YMR307W, strain GAS1, hits give low values",1
same,normalized growth,"locus YNL128W, strain TEP1, hits give low values",1
same,normalized growth,[6],1
same,normalized growth,"locus YNL175C, strain NOP13, hits give low values",1
same,normalized growth,"locus YNL197C, strain WHI3, hits give low values",1.01
same,normalized growth,"locus YNL224C, strain SQS1, hits give low values",1
same,normalized growth,"locus YOR083W, strain WHI5 (second series), hits give low values",1.01
same,normalized growth,[7],0.954
same,normalized growth,[8],1
COC(=O)c1ccc(Cl)cc1NS(=O)(=O)c1ccc(OC)c(OC)c1,normalized growth,"locus YAL013W, strain DEP1, hits give low values",1.01
same,normalized growth,"locus YBR229C, strain ROT2, hits give low values",0.976
same,normalized growth,[9],0.987
same,normalized growth,[1],1.04
same,normalized growth,"locus YEL061C, strain CIN8, hits give low values",1.01
same,normalized growth,[2],0.986
same,normalized growth,[3],1.02
same,normalized growth,[10],0.969
same,normalized growth,"locus YHR087W, strain rtc3, hits give low values",1.02
same,normalized growth,"locus YJL187C, strain SWE1, hits give low values",1
same,normalized growth,"locus YJR043C, strain POL32, hits give low values",0.978
same,normalized growth,[4],0.984
same,normalized growth,"locus YKL190W, strain CNB1, hits give low values",1.01
same,normalized growth,"locus YLR039C, strain RIC1, hits give low values",0.934
same,normalized growth,"locus YLR058C, strain SHM2 (second series), hits give low values",1.01
same,normalized growth,"locus YLR085C, strain ARP6, hits give low values",1.01
same,normalized growth,"locus YLR262C, strain YPT6, hits give low values",0.947
same,normalized growth,"locus YML094W, strain GIM5, hits give low values",1.03
same,normalized growth,"locus YMR219W, strain ESC1, hits give low values",1
same,normalized growth,[5],0.986
same,normalized growth,[6],0.996
same,normalized growth,"locus YNL298W, strain CLA4 (second series), hits give low values",0.989
same,normalized growth,"locus YNL322C, strain KRE1, hits give low values",1
same,normalized growth,"locus YNR030W, strain Alg12, hits give low values",0.998
same,normalized growth,[7],0.966
same,normalized growth,[8],1.01
same,normalized growth,"locus YPR135W, strain CTF4, hits give low values",0.999
COc1cc(Cl)ccc1N/N=C(/C#N)C(N)=O,normalized growth,"locus YAR019C, strain CDC15, hits give low values",0.106 (active)
same,normalized growth,"locus YBL105C, strain PKC1, hits give low values",0.0965 (active)
same,normalized growth,"locus YBR135W, strain CKS1, hits give low values",0.109 (active)
same,normalized growth,"locus YBR136W, strain MEC1, hits give low values",0.104 (active)
same,normalized growth,"locus YBR160W, strain CDC28, hits give low values",0.104 (active)
same,normalized growth,"locus YDL017W, strain CDC7, hits give low values",0.0952 (active)
same,normalized growth,"locus YDL028C, strain MPS1, hits give low values",0.111 (active)
same,normalized growth,[9],0.124 (active)
same,normalized growth,"locus YDL108W, strain KIN28, hits give low values",0.114 (active)
same,normalized growth,"locus YDL132W, strain cdc53, hits give low values",0.102 (active)
same,normalized growth,"locus YDL214C, strain PRR2, hits give low values",0.116 (active)
same,normalized growth,"locus YDR052C, strain DBF4, hits give low values",0.0987 (active)
same,normalized growth,"locus YDR054C, strain cdc34, hits give low values",0.104 (active)
same,normalized growth,"locus YDR226W, strain ADK1, hits give low values",0.103 (active)
same,normalized growth,"locus YDR477W, strain SNF1, hits give low values",0.115 (active)
same,normalized growth,"locus YER123W, strain YCK3, hits give low values",0.112 (active)
same,normalized growth,"locus YER133W, strain GLC7, hits give low values",0.12 (active)
same,normalized growth,"locus YFL009W, strain cdc4, hits give low values",0.109 (active)
same,normalized growth,"locus YFL029C, strain CAK1, hits give low values",0.109 (active)
same,normalized growth,"locus YFR003C, strain YPI1, hits give low values",0.0947 (active)
same,normalized growth,"locus YFR019W, strain FAB1, hits give low values",0.112 (active)
same,normalized growth,"locus YFR028C, strain CDC14, hits give low values",0.106 (active)
same,normalized growth,"locus YGR040W, strain KSS1, hits give low values",0.112 (active)
same,normalized growth,"locus YGR052W, strain FMP48, hits give low values",0.153 (active)
same,normalized growth,"locus YGR092W, strain DBF2, hits give low values",0.11 (active)
same,normalized growth,[10],0.194 (active)
same,normalized growth,"locus YHR079C, strain IRE1, hits give low values",0.214 (active)
same,normalized growth,"locus YHR082C, strain KSP1, hits give low values",0.221 (active)
same,normalized growth,"locus YHR205W, strain SCH9, hits give low values",0.0135 (active)
same,normalized growth,"locus YIL147C, strain SLN1, hits give low values",0.107 (active)
same,normalized growth,"locus YJL095W, strain BCK1, hits give low values",0.189 (active)
same,normalized growth,"locus YJL128C, strain PBS2, hits give low values",0.103 (active)
same,normalized growth,"locus YJL157C, strain FAR1, hits give low values",0.105 (active)
same,normalized growth,"locus YJR016C, strain ILV3, hits give low values",0.0991 (active)
same,normalized growth,"locus YJR066W, strain TOR1 (second series), hits give low values",0.112 (active)
same,normalized growth,"locus YJR066W, strain TOR1, hits give low values",0.181 (active)
same,normalized growth,"locus YKL048C, strain ELM1, hits give low values",0.128 (active)
same,normalized growth,"locus YKL067W, strain YNK1, hits give low values",0.119 (active)
same,normalized growth,"locus YKL101W, strain HSL1, hits give low values",0.106 (active)
same,normalized growth,"locus YKL193C, strain SDS22, hits give low values",0.106 (active)
same,normalized growth,"locus YKL203C, strain TOR2, hits give low values",0.116 (active)
same,normalized growth,"locus YLR113W, strain HOG1, hits give low values",0.262 (active)
same,normalized growth,"locus YLR133W, strain CKI1, hits give low values",0.111 (active)
same,normalized growth,"locus YLR403W, strain SFP1, hits give low values",0.00868 (active)
same,normalized growth,"locus YML070W, strain DAK1, hits give low values",0.114 (active)
same,normalized growth,"locus YMR001C, strain CDC5, hits give low values",0.108 (active)
same,normalized growth,"locus YMR205C, strain PFK2 (second series), hits give low values",0.104 (active)
same,normalized growth,"locus YMR277W, strain FCP1, hits give low values",0.106 (active)
same,normalized growth,"locus YNL006W, strain LST8, hits give low values",0.0981 (active)
same,normalized growth,"locus YNL020C, strain ARK1, hits give low values",0.11 (active)
same,normalized growth,"locus YNL161W, strain CBK1, hits give low values",0.106 (active)
same,normalized growth,"locus YNL183C, strain NPR1, hits give low values",0.148 (active)
same,normalized growth,"locus YNL207W, strain RIO2, hits give low values",0.107 (active)
same,normalized growth,"locus YNL222W, strain SSU72, hits give low values",0.105 (active)
same,normalized growth,"locus YNL307C, strain MCK1 (second series), hits give low values",0.12 (active)
same,normalized growth,"locus YOL078W, strain AVO1, hits give low values",0.105 (active)
same,normalized growth,"locus YOL136C, strain PFK27, hits give low values",0.115 (active)
same,normalized growth,"locus YOR061W, strain CKA2, hits give low values",0.0994 (active)
same,normalized growth,"locus YOR119C, strain RIO1, hits give low values",0.115 (active)
same,normalized growth,"locus YOR231W, strain MKK1, hits give low values",0.231 (active)
same,normalized growth,"locus YOR329C, strain SCD5, hits give low values",0.102 (active)
same,normalized growth,"locus YPL031C, strain PHO85, hits give low values",0.107 (active)
same,normalized growth,"locus YPL153C, strain RAD53, hits give low values",0.111 (active)
same,normalized growth,"locus YPL204W, strain HRR25, hits give low values",0.117 (active)
same,normalized growth,"locus YPL209C, strain IPL1, hits give low values",0.0959 (active)
same,normalized growth,"locus YPL256C, strain CLN2, hits give low values",0.231 (active)
same,normalized growth,"locus YPR025C, strain CCL1, hits give low values",0.107 (active)
same,normalized growth,"locus YPR106W, strain ISR1, hits give low values",0.0943 (active)
same,normalized growth,"locus YPR111W, strain DBF20, hits give low values",0.108 (active)
same,normalized growth,"strain NNK1, hits give low values",0.0995 (active)
same,normalized growth,"strain TSCII, hits give low values",0.107 (active)
